Laboratory results published in ChEMBL document CHEMBL2218924, “A broad activity screen in support of a chemogenomic map for kinase signalling research and drug discovery” (Biochem J, 2013).

Assays:
[1] = target: Protein kinase C eta type (Homo sapiens) (UniProt P24723); settings: at 1 µM
[2] = target: Protein kinase C eta type (Homo sapiens) (UniProt P24723); settings: at 10 µM
[3] = target: Protein kinase C theta type (Homo sapiens) (UniProt Q04759); settings: at 1 µM
[4] = target: Protein kinase C theta type (Homo sapiens) (UniProt Q04759); settings: at 10 µM
[5] = target: T1, Serine/threonine-protein kinase D1 (Homo sapiens) (UniProt Q15139); settings: at 1 µM
T1 sequence (whole entry): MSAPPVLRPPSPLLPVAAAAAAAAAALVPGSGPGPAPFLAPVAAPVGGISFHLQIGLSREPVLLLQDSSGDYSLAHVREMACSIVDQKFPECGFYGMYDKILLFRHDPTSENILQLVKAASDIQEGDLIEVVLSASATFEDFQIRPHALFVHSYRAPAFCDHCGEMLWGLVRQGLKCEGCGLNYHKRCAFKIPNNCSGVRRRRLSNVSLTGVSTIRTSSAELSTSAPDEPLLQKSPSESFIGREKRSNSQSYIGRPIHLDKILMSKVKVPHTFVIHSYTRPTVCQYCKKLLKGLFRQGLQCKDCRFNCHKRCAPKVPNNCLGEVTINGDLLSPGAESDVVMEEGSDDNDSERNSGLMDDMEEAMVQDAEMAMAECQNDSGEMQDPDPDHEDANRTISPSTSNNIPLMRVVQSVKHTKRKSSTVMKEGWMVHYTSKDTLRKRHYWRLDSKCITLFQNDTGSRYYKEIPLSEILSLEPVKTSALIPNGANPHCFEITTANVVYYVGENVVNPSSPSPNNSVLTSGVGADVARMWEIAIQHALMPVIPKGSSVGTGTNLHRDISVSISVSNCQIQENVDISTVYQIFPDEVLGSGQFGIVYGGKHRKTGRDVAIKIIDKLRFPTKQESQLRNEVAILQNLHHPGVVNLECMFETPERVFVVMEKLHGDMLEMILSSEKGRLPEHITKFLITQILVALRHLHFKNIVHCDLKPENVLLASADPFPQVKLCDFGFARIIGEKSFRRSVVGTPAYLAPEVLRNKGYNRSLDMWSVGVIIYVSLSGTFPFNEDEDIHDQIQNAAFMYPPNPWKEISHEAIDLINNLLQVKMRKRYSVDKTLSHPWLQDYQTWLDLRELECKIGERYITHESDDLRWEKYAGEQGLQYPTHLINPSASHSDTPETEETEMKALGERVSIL

[6] = target: T1, Serine/threonine-protein kinase D1 (Homo sapiens); settings: at 10 µM
[7] = target: T2, cGMP-dependent protein kinase 1 (Homo sapiens) (UniProt Q13976); settings: at 1 µM
T2 sequence (whole entry): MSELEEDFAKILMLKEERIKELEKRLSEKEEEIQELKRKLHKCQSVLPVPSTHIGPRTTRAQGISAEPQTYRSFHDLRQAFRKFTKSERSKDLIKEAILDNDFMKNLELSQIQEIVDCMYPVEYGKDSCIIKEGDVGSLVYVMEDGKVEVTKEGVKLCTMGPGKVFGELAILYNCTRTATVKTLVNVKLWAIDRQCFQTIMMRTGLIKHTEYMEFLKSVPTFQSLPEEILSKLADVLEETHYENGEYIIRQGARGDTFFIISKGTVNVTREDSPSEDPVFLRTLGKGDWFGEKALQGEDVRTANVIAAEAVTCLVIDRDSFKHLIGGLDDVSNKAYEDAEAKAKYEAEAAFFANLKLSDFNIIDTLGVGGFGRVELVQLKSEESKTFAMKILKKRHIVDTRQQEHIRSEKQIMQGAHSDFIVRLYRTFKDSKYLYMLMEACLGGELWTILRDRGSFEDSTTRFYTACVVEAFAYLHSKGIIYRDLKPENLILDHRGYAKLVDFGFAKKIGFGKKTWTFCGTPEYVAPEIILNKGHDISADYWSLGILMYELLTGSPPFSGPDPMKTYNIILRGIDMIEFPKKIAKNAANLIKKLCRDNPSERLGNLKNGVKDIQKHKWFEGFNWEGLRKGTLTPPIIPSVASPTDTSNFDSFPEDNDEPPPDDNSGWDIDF

[8] = target: T2, cGMP-dependent protein kinase 1 (Homo sapiens); settings: at 10 µM
[9] = target: T2, cGMP-dependent protein kinase 1 (Homo sapiens); settings: at 1 µM; remark: listed apart in the source
[10] = target: T2, cGMP-dependent protein kinase 1 (Homo sapiens); settings: at 10 µM; remark: listed apart in the source
[11] = target: T3, MAP kinase-activated protein kinase 5 (Homo sapiens) (UniProt Q8IW41); settings: at 1 µM
T3 sequence (whole entry): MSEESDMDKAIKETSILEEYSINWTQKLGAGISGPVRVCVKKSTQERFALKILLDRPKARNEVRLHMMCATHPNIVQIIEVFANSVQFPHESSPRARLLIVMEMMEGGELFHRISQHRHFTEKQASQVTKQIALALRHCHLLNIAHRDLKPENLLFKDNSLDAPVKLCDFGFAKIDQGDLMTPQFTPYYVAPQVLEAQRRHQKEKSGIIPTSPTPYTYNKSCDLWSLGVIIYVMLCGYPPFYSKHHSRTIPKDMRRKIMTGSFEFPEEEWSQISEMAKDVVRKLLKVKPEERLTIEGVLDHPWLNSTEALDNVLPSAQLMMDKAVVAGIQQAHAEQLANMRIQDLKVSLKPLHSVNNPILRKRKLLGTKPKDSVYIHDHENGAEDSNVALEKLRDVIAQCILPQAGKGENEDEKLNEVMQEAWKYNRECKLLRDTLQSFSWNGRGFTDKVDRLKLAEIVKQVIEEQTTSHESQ

[12] = target: T3, MAP kinase-activated protein kinase 5 (Homo sapiens); settings: at 10 µM
[13] = target: Serine/threonine-protein kinase N2 (Homo sapiens) (UniProt Q16513); settings: at 1 µM
[14] = target: Serine/threonine-protein kinase N2 (Homo sapiens) (UniProt Q16513); settings: at 10 µM
[15] = target: Tyrosine-protein kinase FRK (Homo sapiens) (UniProt P42685); settings: at 1 µM
[16] = target: Tyrosine-protein kinase FRK (Homo sapiens) (UniProt P42685); settings: at 10 µM
[17] = target: T4, Protein kinase C iota type (Homo sapiens) (UniProt P41743); settings: at 1 µM
T4 sequence (whole entry): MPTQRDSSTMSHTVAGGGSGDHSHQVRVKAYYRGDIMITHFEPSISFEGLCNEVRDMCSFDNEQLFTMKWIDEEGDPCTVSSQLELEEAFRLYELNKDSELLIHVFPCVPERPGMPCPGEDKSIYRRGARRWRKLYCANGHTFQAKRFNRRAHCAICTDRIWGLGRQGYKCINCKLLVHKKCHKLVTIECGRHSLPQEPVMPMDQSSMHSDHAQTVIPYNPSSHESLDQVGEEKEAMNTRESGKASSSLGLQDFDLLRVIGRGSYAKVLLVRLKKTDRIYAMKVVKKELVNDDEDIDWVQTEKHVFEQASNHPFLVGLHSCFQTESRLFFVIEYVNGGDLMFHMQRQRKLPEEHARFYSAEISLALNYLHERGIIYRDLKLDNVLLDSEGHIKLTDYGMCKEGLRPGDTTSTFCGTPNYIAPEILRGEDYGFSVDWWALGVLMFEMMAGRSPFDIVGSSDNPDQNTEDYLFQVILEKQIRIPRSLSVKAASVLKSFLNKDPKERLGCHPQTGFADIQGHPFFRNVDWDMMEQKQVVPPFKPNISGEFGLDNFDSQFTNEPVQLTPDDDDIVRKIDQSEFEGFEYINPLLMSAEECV

[18] = target: T4, Protein kinase C iota type (Homo sapiens); settings: at 10 µM
[19] = target: T5, Serine/threonine-protein kinase D2 (Homo sapiens) (UniProt Q9BZL6); settings: at 1 µM
T5 sequence (whole entry): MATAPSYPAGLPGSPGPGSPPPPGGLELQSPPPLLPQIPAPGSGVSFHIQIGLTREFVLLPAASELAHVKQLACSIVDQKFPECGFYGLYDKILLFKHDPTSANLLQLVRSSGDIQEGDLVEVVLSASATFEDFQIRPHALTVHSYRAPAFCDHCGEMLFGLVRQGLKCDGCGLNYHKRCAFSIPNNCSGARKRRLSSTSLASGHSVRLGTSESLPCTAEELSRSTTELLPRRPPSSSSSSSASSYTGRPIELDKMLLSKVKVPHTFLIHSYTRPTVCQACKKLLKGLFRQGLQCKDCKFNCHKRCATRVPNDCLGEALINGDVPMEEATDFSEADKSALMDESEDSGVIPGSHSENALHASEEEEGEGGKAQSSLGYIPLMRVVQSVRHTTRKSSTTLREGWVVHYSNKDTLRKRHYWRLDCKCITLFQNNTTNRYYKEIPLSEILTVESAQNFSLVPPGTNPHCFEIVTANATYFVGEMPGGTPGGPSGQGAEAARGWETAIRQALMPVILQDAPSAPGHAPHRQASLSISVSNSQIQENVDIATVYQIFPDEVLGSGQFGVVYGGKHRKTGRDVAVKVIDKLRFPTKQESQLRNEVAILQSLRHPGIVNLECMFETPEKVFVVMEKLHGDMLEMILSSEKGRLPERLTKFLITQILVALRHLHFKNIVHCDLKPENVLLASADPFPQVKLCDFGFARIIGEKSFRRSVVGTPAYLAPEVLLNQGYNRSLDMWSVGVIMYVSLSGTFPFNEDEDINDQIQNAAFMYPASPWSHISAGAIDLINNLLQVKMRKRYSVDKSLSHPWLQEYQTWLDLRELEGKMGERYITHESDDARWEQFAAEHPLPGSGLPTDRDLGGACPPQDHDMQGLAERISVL

[20] = target: T5, Serine/threonine-protein kinase D2 (Homo sapiens); settings: at 10 µM

Chain of Protein kinase C eta type (Homo sapiens) (P24723 whole entry): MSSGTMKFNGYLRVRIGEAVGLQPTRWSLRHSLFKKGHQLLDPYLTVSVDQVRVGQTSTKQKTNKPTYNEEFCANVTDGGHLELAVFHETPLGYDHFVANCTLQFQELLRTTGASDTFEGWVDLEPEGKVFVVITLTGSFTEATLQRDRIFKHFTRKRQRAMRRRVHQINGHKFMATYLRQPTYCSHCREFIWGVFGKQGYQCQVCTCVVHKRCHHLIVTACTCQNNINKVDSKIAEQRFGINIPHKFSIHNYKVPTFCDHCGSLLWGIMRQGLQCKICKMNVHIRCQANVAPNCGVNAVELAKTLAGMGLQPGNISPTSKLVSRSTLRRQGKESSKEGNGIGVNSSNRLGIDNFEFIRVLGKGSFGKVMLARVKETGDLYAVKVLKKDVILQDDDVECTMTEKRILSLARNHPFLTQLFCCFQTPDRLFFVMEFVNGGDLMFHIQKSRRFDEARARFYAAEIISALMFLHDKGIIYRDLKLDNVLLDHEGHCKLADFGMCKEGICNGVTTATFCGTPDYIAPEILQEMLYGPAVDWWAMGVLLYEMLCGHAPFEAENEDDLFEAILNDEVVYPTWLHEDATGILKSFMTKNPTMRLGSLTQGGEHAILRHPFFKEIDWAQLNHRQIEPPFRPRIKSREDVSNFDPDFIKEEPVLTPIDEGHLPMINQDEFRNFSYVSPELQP
Chain of Tyrosine-protein kinase FRK (Homo sapiens) (P42685 whole entry): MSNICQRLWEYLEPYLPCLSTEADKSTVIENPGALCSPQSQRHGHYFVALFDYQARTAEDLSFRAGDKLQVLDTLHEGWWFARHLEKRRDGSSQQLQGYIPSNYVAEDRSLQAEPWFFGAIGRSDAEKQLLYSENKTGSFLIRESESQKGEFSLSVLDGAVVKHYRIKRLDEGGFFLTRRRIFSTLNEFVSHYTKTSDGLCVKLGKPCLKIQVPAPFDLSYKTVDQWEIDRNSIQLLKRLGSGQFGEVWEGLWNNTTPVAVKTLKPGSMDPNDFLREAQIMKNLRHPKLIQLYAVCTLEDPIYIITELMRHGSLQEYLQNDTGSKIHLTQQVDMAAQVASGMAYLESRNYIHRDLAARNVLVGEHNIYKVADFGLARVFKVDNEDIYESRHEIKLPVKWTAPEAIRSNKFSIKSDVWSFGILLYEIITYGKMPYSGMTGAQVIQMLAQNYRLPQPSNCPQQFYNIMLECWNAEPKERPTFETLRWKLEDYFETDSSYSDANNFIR
Chain of Protein kinase C theta type (Homo sapiens) (Q04759 whole entry, looked up): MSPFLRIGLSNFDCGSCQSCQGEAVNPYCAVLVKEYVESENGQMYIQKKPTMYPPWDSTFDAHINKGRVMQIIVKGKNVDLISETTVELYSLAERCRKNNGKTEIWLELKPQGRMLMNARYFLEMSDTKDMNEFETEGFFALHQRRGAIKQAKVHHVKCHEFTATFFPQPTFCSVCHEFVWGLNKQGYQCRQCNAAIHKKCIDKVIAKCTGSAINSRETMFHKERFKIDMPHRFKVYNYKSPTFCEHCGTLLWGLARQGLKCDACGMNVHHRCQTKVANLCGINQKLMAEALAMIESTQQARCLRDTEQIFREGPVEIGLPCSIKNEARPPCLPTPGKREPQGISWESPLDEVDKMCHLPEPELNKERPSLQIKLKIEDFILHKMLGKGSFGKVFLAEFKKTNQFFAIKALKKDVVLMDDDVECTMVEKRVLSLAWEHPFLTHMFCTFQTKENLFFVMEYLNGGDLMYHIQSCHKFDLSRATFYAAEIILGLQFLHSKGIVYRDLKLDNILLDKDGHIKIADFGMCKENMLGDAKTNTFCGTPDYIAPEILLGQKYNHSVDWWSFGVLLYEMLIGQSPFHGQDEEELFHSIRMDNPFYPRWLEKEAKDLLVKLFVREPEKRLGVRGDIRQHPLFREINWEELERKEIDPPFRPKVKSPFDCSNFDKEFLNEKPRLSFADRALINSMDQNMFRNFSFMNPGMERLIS
Chain of Serine/threonine-protein kinase N2 (Homo sapiens) (Q16513 whole entry, looked up): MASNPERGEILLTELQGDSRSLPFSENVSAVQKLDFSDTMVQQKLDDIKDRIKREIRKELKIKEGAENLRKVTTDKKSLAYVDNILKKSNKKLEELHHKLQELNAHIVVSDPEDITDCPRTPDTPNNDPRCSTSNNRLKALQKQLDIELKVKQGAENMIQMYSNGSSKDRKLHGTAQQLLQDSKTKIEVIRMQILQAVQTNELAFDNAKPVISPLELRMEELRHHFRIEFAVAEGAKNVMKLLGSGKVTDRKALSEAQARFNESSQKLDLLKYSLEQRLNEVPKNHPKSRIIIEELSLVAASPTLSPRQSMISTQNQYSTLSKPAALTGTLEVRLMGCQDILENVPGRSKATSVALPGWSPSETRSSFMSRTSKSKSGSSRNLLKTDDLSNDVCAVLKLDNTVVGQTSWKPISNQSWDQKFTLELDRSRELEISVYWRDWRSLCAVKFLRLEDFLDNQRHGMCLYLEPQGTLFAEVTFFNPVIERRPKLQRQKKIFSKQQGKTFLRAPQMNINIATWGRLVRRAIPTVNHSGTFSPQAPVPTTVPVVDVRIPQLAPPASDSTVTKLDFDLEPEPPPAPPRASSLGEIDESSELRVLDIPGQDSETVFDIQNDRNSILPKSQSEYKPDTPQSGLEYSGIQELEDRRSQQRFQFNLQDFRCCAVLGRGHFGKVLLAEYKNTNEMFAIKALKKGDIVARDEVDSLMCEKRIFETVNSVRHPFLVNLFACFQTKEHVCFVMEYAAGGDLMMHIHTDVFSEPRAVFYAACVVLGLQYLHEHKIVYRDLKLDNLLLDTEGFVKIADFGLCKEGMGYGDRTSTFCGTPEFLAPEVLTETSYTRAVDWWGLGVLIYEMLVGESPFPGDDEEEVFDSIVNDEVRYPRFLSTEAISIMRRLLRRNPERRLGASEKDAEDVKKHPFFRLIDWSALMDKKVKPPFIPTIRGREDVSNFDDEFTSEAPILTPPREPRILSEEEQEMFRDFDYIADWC

SMILES	residual activity [1]	residual activity [2]	residual activity [3]	residual activity [4]	residual activity [5]	residual activity [6]	residual activity [7]	residual activity [8]	residual activity [9]	residual activity [10]	residual activity [11]	residual activity [12]	residual activity [13]	residual activity [14]	residual activity [15]	residual activity [16]	residual activity [17]	residual activity [18]	residual activity [19]	residual activity [20]
O=C1Cc2c([nH]c3ccc(Br)cc23)-c2ccccc2N1	72%	94%	49%	31%	99%	80%	98%	97%	83%	74%	97%	70%	60%	26%	68%	40%	–	–	–	–
COc1cc2ncnc(Nc3cccc(Cl)c3)c2cc1OC	110%	108%	105%	101%	110%	73%	–	–	–	–	–	–	–	76%	53%	6%	–	–	–	–
CC(C)c1nn(-c2c(Cl)cccc2Cl)c2nc(Cc3ccc(OCCO)cc3)[nH]c(=O)c12	92%	91%	90%	80%	–	95%	103%	102%	91%	48%	–	73%	89%	91%	72%	35%	99% (inactive)	102%	95%	91%
O=C1Nc2ccc(Cl)cc2/C1=C/c1cc(Cl)c(O)c(Cl)c1	95%	79%	99%	76%	–	–	84%	79%	79%	44%	95%	17%	99%	94%	56%	5%	85% (inactive)	83%	98%	56%
NC(=O)c1ccc(-c2nc(-c3ccc4c(c3)OCCO4)c(-c3ccccn3)[nH]2)cc1	94%	88%	–	–	87%	62%	–	–	–	63%	–	89%	120%	98%	98%	89%	–	–	98%	87%
Nc1nccc(-c2c(-c3ccc(F)cc3)ncn2C2CCNCC2)n1	114%	70%	–	–	46%	3%	–	–	–	–	118%	112%	–	82%	–	–	–	–	–	49%
Nc1ncnc2c1c(-c1ccc(Oc3ccccc3)cc1)cn2C1CCCC1	95%	67%	94%	109%	–	–	102%	96%	82%	72%	90%	46%	87%	100%	2%	2%	87% (inactive)	76%	93%	95%
O=C(O)/C=C/c1cc(Br)c(Br)c(Br)c1Br	100%	79%	100%	90%	109%	64%	94%	65%	82%	32%	83%	28%	–	38%	102%	86%	96% (inactive)	100%	102%	97%
Nc1ncnc2c1cnn2-c1ccccc1	102%	76%	–	–	92%	–	–	–	–	–	94%	–	85%	79%	–	90%	102% (inactive)	98%	–	–
Nc1n[nH]c2nc3ccccc3nc12	89%	68%	–	85%	83%	69%	–	88%	–	59%	95%	–	–	74%	98%	92%	–	–	–	87%
O=c1cc(N2CCOCC2)oc2c1ccc1ccccc12	94%	79%	94%	105%	77%	79%	–	–	91%	99%	28%	42%	101%	98%	–	90%	85% (inactive)	97%	100%	94%
COc1cc2nccc(Oc3ccc(NC(=S)NC(=O)c4ccccc4C)cc3)c2cc1OC	98%	71%	89%	97%	87%	89%	97%	97%	69%	66%	70%	79%	90%	88%	6%	1%	88% (inactive)	82%	–	–
